# Compounds with a hit are over-represented: about 19% of the library has one in this group of screens.
# IL-1B inflam inh – inflammasome signaling inhibition, IL-1 beta readout; THP-1 LPS/ATP IL-1B secretion, AlphaLISA, 16 h; stronger effect = lower value; activity change, % at 57.5 µM; AID 743279; 360,000 tested, 4.7% active; in the data active means activity change below about -50%; inconclusive means mostly about -30% to -49%; further: on the % scale 0 is the no-effect control and ±100 the full control effect
#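 Secreted IL-1B measured by AlphaLISA bead assay after 16 h compound exposure of THP-1 cells; compounds (final up to 57.5 uM) added 1 h before LPS (250 ng/mL) and ATP (1.25 mM) stimulation; lower signal means less secretion.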
# SW480 rerep – DNA re-replication induction in SW480 cells | SW480 DNA re-replication, Hoechst DNA content imaging, 48 h | AID 624297 | Potency, µM (highest dose often 46.1 µM), for inactives: at the highest dose re-replication activation, hits mostly activators | 340,000 tested, 1.8% active; further: potency means the concentration at half of the fitted maximal effect; % of control where 0% means no effect; nearly all actives have a fitted effect of over 55% in size
#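 Compounds, transferred as 23 nL by pin tool, were incubated with cells for 48 hr; DNA content per nucleus was then quantified by Hoechst staining and fluorescence plate imaging.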
# DT40 TDP1 CPT – DT40-hTDP1 cell growth loss with CPT; chicken DT40 Tdp1-/-;hTDP1 cells + 20 nM CPT, ATP luminescence, 48 h; Potency, µM (highest dose often 46.2 µM), for the others: top-dose activity change, negative = growth inhibition, most hits filed as inhibitors; 420,000 tested, 12% active; AID 686979; further: potency means the concentration at half of the fitted maximal effect; on the % scale 0 is the no-effect control and ±100 the full control effect; nearly all actives have a fitted effect of over 55% in size
#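 Cell growth measured by CellTiter-Glo luminescence after a minimum 48 h, 37 C compound exposure with 20 nM CPT in Tdp1-knockout DT40 cells stably expressing hTDP1, seeded 400/well; qHTS titration format.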
# TDP1 cell noCPT – qHTS for Inhibitors of human tyrosyl-DNA phosphodiesterase 1 (TDP1): qHTS in cells in absence of CPT; DT40 Tdp1-/- hTDP1 cells, no CPT, ATP luminescence, 48 h; Potency, µM (doses to about 46.2 µM), for the others: top-dose activity change, negative = growth inhibition, most hits filed as inhibitors; AID 686978, 2013; 420,000 tested, 15% active; further: potency means the concentration at half of the fitted maximal effect; on the % scale 0 is the no-effect control and ±100 the full control effect; nearly all actives have a fitted effect of over 55% in size
#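 Luminescent ATP content (CellTiter-Glo) served as the growth readout. Knockout chicken DT40 cells expressing human TDP1 were exposed to compounds without camptothecin for a minimum 48 hr at 37 °C.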
# Chronic BCR inh – inhibitors of chronic active B-cell receptor signaling; ABC-DLBCL IkBa-CBG/CBR reporter, luminescence ratio, 4 h; Potency, µM (highest dose often 46.1 µM), inactives show at the highest dose activity change, negative = inhibition, usual class: inhibitors; 340,000 tested, 0.05% active; active means well fitted inhibition curve with a large enough effect in the signal ratio, with a control signal flat, not every such curve was filed as active; inconclusive means small, poorly fitted or top-dose-only effect, or effect the other way, or a change in a side signal; the % refers to the signal ratio;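 further: potency means the concentration at half of the fitted maximal effect; plate controls were basal doxycycline-induced cells for no effect and cells given 10 µM MG132 for full effect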
#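 Doxycycline induced both beetle luciferases in TMD8 lymphoma cells; IKK-driven degradation limits the IkappaBalpha-fused green signal, while red luminescence normalises for cell number and nonspecific effects. Compounds tested up to 46 uM, 4 hrs.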
# MCF10A rerep – inducers of DNA re-replication in MCF 10A breast cells. 350,000 tested, 2.9% active. MCF 10A DNA re-replication, Hoechst nuclear intensity, 48 h. Potency, µM (top dose mostly 46.1 µM), for inactives: top-dose activity, positive = re-replication, actives largely listed as activators; further: potency means the concentration at half of the fitted maximal effect; % of control where 0% means no effect; nearly all actives have a fitted effect of over 50% in size
# * hit, by the source's call; i = inactive; ? = inconclusive; / = not tested or not shown. Unless noted, the call rests on the fitted dose curve; in most records, active means well fitted curve in the direction sought with a large enough effect; inconclusive means small, poorly fitted or top-dose-only effect, or another doubt; inactive means no such curve, though single readings can be large; an effect the other way counts as inactive or inconclusive.
SMILES,IL-1B inflam inh,SW480 rerep,DT40 TDP1 CPT,TDP1 cell noCPT,Chronic BCR inh,MCF10A rerep
O=C(Nc1sc2c(c1C(=O)NCc1ccccc1)CCCC2)c1cc(=O)c2cc(Cl)ccc2o1,/,/,10.9%,-1.1%,/,/
CCOc1cc(CN2CCN(c3ccc(C(C)=O)cc3)CC2)ccc1OC,-18.3,-0.7%,?,?,7.0%,4.6%
N#Cc1cc2c(=O)n3ccccc3nc2n(CCCN2CCOCC2)c1=O,-9.1,?,-6.6%,-2.0%,7.3%,23.1µM*
FC(F)(F)c1nc(NCc2cccnc2)c2ccccc2n1,-2.6,0.1%,?,23.1µM*,1.0%,-1.9%
O=C(O)C(Cc1cccs1)c1cccs1 (centres undefined),18.1,-7.1%,-14.4%,1.9%,/,-2.8%
CN(C)c1ccc(CNC(=O)c2cccn2-c2nnc(N3CCCCC3)s2)cc1,/,/,18.4µM*,16.4µM*,/,/
CCn1ncc(/C=C/C(=O)Nc2c(C)nn(Cc3ccc(Cl)cc3Cl)c2C)c1C,?,10.3µM*,14.6µM*,14.6µM*,?,4.1%
CCOc1ccc(C2OC34CCCCC3C(C#N)(C#N)C2(C#N)C(=N)O4)cc1OC (centres undefined),-5.6,0.7%,13µM*,16.4µM*,19.3%,17.5%
Cc1ccc(-c2nn(-c3cccc(F)c3)cc2CN(Cc2nccn2C)C(C)C)o1,-96.5*,-101.4%,?,?,-18.5%,58.6%
OCCC1CN(CCCc2ccccc2)CCN1Cc1ccccc1 (centres undefined),1.1,-14.0%,-22.1%,-14.7%,-9.3%,-9.5%
CCn1c(SCC(=O)Nc2cccc(C)c2)nc2nc3c(cc2c1=O)COC(C)(C)C3,-83.0*,-3.2%,25.9µM*,18.4µM*,?,7.2%
CCCS(=O)(=O)NC(=O)C1(C)CCN(C(=O)COc2ccccc2)C1 (centres undefined),1.9,/,2.5%,12.2%,/,/
COc1ccccc1NC(=O)CSc1nc(O)c(C/C=C/c2ccccc2)c(=O)[nH]1,/,/,-6.1%,-17.9%,/,/
O=C(c1ccccc1)N1CCOC(O)(c2ccccc2)C1c1ccccc1 (centres undefined),-21.8,?,?,-31.9%,/,14.2%
Cc1ccc(S(=O)(=O)Nc2nc3ccccc3nc2NCC2CCCO2)cc1C (centres undefined),20.6,1.6%,20.6µM*,?,-0.5%,-6.6%
NC1=NC(c2cccc(Cl)c2)n2c(nc3ccccc32)N1 (centres undefined),/,/,3.0%,-21.4%,/,/
Cc1ccc(Nc2nnc(SCC(=O)NCC3CCCO3)s2)cc1C (centres undefined),4.6,-11.0%,?,-25.7%,-2.1%,11.1%
Cc1ccc(S(=O)(=O)Nc2ccccc2C(=O)N2CCCCCC2)cc1,9.1,0.1%,-4.5%,-18.2%,0.1%,0.1%
CC(=O)N1c2c(cc(Br)cc2S(=O)(=O)N2CCN(c3cccc(Cl)c3)CC2)CC1C (centres undefined),/,/,10.3µM*,9.2µM*,/,/
Cc1ccc(CN2CCC(CNc3ncnc4onc(-c5ccc(F)cc5)c34)CC2)cc1,/,/,-39.8%,23.1µM*,/,/
Cc1ccc([C@H]2N[C@]3(CCCN(Cc4ccccc4)C3=O)[C@H]3C(=O)N(C)C(=O)[C@@H]23)cc1,-3.8,/,-17.2%,?,/,/
CN(C)c1nc(Cl)nc(N(C#N)CCOc2ccccc2)n1,-85.7*,?,-9.3%,15.6%,?,?
Cc1ccc(NC(=O)CN2CCN(C(=O)c3ccco3)CC2)cc1S(=O)(=O)N(C)C,15.9,-0.4%,-23.3%,1.1%,/,5.7%
CCOc1ccc(S(=O)(=O)NCc2ccncc2)cc1,-11.8,0.4%,0.461µM*,0.517µM*,-25.6%,6.7%
CC(=O)c1c(C)[nH]c(C(=O)OCCOc2ccccc2)c1C,17.6,-3.0%,?,9.2µM*,?,-1.2%
SMILES,IL-1B inflam inh,SW480 rerep,DT40 TDP1 CPT,TDP1 cell noCPT,Chronic BCR inh,MCF10A rerep
CC(=O)Oc1ccc(/C(C)=N\N2CCN(Cc3ccc(Cl)cc3)CC2)cc1,8.1,?,?,-8.4%,3.1%,16.0%
CCCSc1nc2sc3c(c2c(=O)n1Cc1ccccc1)CC(C)(CC)OC3 (centres undefined),/,/,18.4µM*,11.6µM*,/,/
Cc1cccc(/N=C/c2nc(-c3ccccc3Br)oc2O)n1,-26.3,4.11µM*,?,?,?,-17.5%
CN(CC(=O)Nc1ccc(Br)cc1)Cc1ccccc1,-81.1*,1.1%,-25.7%,-28.6%,?,-2.9%
C=CC[C@H]1CC(C)=C[C@H](CC=C)N1C(=O)c1cc(COc2ccccc2SC)on1,i,?,?,14.6µM*,-0.4%,?
Cc1ccc(-c2cn3cccc(C)c3n2)cc1NS(=O)(=O)c1ccccc1,/,/,25.9µM*,16.4µM*,/,/
CCC1(c2ccc(F)cc2)NC(=O)N(CC(=O)NC2CC2)C1=O (centres undefined),12.8,-3.4%,13.9%,10.2%,0.8%,1.9%
CC(C)[C@H]1COCCS(=O)(=O)N1Cc1ccccc1-c1ccccc1,10.1,-5.5%,?,?,4.9%,?
CCc1nc(N2CCN(C(=O)c3ccco3)CC2)c2oc3ccccc3c2n1,-26.5,11.6µM*,20.6µM*,20.6µM*,11.7%,?
COc1ccc(C2=NN(C(=O)CSc3cn(C)c4ccccc34)C(c3ccc(OC)cc3)C2)cc1 (centres undefined),?,22.4%,?,?,?,0.3%
CC1CCN(C(=O)COC(=O)C2CCN(S(=O)(=O)c3ccc4c(c3)OCCO4)CC2)CC1,13.8,-0.5%,-1.2%,-14.2%,-0.2%,4.3%
CC1(C)CC(=O)C2=C(C1)OC1=C(C(=O)CC(C)(C)C1)C2c1cccc([N+](=O)[O-])c1,-13.5,/,?,16.4µM*,/,/
Cc1ccc(-n2nc(C(=O)N(C)Cc3ccccc3)c3c4ccccc4n(C)c3c2=O)cc1,/,/,23.1µM*,9.2µM*,/,/
O=C(Nc1ccc(Cl)c(Cl)c1)OCCNC(=O)c1ccncc1,-10.4,-7.5%,?,23.1µM*,?,-0.1%
Cc1ccccc1N1C(=O)c2sc3nc4c(c(=O)n3c2C1=O)CCC4,-15.4,?,5.8µM*,18.4µM*,?,?
CCOC(=O)CC1c2cc(OCC)c(OCC)cc2CCN1C(=O)Nc1cccc(Cl)c1 (centres undefined),/,/,?,16.4µM*,/,/
CCCn1cnc2c(c1=O)c1nc3ccccc3nc1n2Cc1ccccc1OC,/,/,/,/,1.8%,/
CC(=O)N/N=C\c1ccccc1OC/C=C/c1ccccc1,0.0,?,16.4µM*,?,?,-2.0%
